Vaccinia Venus – qHTS for Stage-Specific Inhibitors of Vaccinia Orthopoxvirus: Venus Reporter Primary qHTS. Potency, µM (doses to about 36.5 µM), without a hit: top-dose activity change, negative = inhibition, most hits filed as inhibitors. Vaccinia virus Venus reporter expression, fluorescence. hit rate 0.46% among 330,000. AID 720580, 2013; calls by dose curve; tested in A549 cells; note: potency is the fitted concentration of half-maximal effect; nearly all actives have a fitted effect of over 30% in size
FMDV inh – High Throughput Screening for Foot and Mouth Disease Virus Antivirals. FMDV antiviral cell-based qHTS. Potency, µM (highest dose often 57.9 µM), for inactives: at the highest dose activity change, negative = inhibition, most hits filed as inhibitors. hit rate 1.2% among 410,000. AID 1159524, 2015; calls by dose curve; tested in HEK293T cells; note: read-out not given here; potency is the fitted concentration of half-maximal effect; nearly all actives have a fitted effect of over 45% in size
HCMV inh – qHTS Assay for inhibitors of the human cytomegalovirus (HCMV). hit rate 4.5% among 410,000. activity change, negative = inhibition, % at 57.5 µM. HFF cells, HCMV-luciferase reporter, 72 h; hits give low values; in the data active = activity change below about -60%; inconclusive = no clear call, values can overlap the other calls; inactive = above about -39%
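HFF cells seeded 16 h at 37C, treated with compounds, infected with luciferase-reporter HCMV at MOI 1 PFU/cell; luciferase read at 72 h post infection, normalized to buffer-only and Salinomycin controls.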
Vaccinia mCherry – qHTS for Stage-Specific Inhibitors of Vaccinia Orthopoxvirus: mCherry Reporter Primary qHTS | Vaccinia virus mCherry reporter infection, fluorescence | Potency, µM (highest dose often 36.5 µM), for the others: at the highest dose activity change, negative = inhibition, usual class: inhibitors | hit rate 0.63% among 310,000 | AID 720579, 2013; calls by dose curve; tested in A549 cells; note: potency is the fitted concentration of half-maximal effect; nearly all actives have a fitted effect of over 35% in size
HCV inh – qHTS Assay for Inhibitors of Hepatitis C Virus (HCV) | Potency, µM (series often up to 41.8 µM), for inactives: at the top dose activity change, negative = inhibition, hits mostly inhibitors | hit rate 3.4% among 340,000 | Huh7.5.1 HCVcc-Cre infection, luciferase reporter, 44 h | AID 651820, 2012; active = well fitted inhibition curve with a large enough effect; inconclusive = small, poorly fitted or top-dose-only effect, or another doubt; inactive = no such curve, though single readings can be large or run the other way; note: potency is the fitted concentration of half-maximal effect
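Infectious HCVcc-Cre (~0.5 moi) was added to cells just after compound, with cells seeded 4 h earlier at 1,000 per well. Luciferase activity after 44 h culture reported infection; substrate was incubated 15 min at room temperature before reading.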
* marks the source's active call; other numbers are inactive results; i = inactive; ? = inconclusive; · = no result shown; + = active, no number; [ ] = remark or other dose. This is a sample that favours compounds with a hit; in the whole collection about 7.3% have one here. % is set by controls: 0 for no effect and ±100 for the full control effect.

SMILES | Vaccinia Venus | FMDV inh | HCMV inh | Vaccinia mCherry | HCV inh
COc1ccc(-c2csc(N(CCCN3CCOCC3)C(=O)CCl)n2)cc1 | -7% | -9% | 36 | -10% | -6%
COc1cc2c(cc1[N+](=O)[O-])-c1ccc([N+](=O)[O-])cc1C2 | · | · | -68* | · | ·
COc1ccc(-c2c(C)nn3c(-c4ccccc4)cc(-c4ccccc4)nc23)cc1 | -6% | -18% | -8 | -3% | ·
COCc1ccc(C(=O)N2CCCC(C(=O)c3ccc(SC)cc3)C2)s1 (stereo unspecified) | -23% | ? | -87* | -2% | ·
CCOc1ccccc1NC(=O)c1ccc(C(=O)Nc2ccccc2OCC)cc1 | -16% | 0% | -4 | -10% | ·
CCCCOc1cccc(C(=O)Nc2ccccc2N2CCCC2)c1 | -3% | -17% | -11 | -11% | 13µM*
CS(=O)(=O)Nc1ccccc1C(=O)Nc1cc(Cl)cc(Cl)c1 | 11µM* | ? | -103* | 7.9µM* | ?
CC(=O)N1CCN(c2ccc(NC(=O)c3ccc([N+](=O)[O-])cc3)cc2)CC1 | -7% | 12% | 7 | -8% | -3%
Cc1n[nH]c(=O)c2c(NC(=O)CSc3nc4ccccc4c(=O)n3CCCO)oc(C)c12 | -4% | -19% | -87* | -13% | 7%
CC(NC(=O)c1ccco1)c1nc(-c2ccc(C(C)(C)C)cc2)no1 (stereo unspecified) | -1% | 3% | -16 | -19% | 16µM*
COc1ccccc1NC(=O)NC1CCS(=O)(=O)C1 (stereo unspecified) | 1% | -7% | 0 | 3% | 1%
Cc1nnc(-n2cccc2)s1 | · | · | -40 | · | ·
Cc1cccc(CNC(=O)CN2CC(C)Sc3ccccc32)c1 (stereo unspecified) | -2% | 14% | 19 | -2% | ·
OC(c1ccc2c(c1)CN(Cc1cccn1-c1ncccn1)CCO2)C1CCCCC1 (stereo unspecified) | -15% | -19% | · | -15% | ·
FC(F)Oc1ccc(NC(=S)NNc2ccnc3cc(Cl)ccc23)cc1 | -11% | ? | -88* | -11% | 4µM*
O=C(c1ccc2oc(CCCc3ccccc3)nc2c1)N1CCCC(CCCO)C1 (stereo unspecified) | · | -16% | -61* | · | -13%
Cc1ccc(C)c(N2CCN(C(=O)CCC(=O)N3CCOc4ccc(Cl)cc43)CC2)c1 | ? | -28% | -80* | ? | 10µM*
COc1ccccc1NS(=O)(=O)c1cc(NC(=O)CN2C(=O)NC3(CCCCC3)C2=O)ccc1C | · | -6% | -5 | · | 13µM*
CCOC(=O)Nc1ccc(S(=O)(=O)NCc2ccccc2)cc1 | -19% | · | -62* | ? | ?
COC(=O)C1=C(c2ccc(-c3ccccc3)c(F)c2)C[C@@H]2CC[C@H]1N2C(=O)NCC1CC1 | ? | ? | -39 | -29% | ?
CCCCNC(=O)C(NC(=O)c1ccc(-c2ccccc2)cc1)C(=O)c1ccccc1 (stereo unspecified) | -15% | 22% | -81* | -9% | ·
Cc1ccc(NC(=O)Cn2c(=O)n(Cc3ccco3)c(=N)c3c4c(sc32)COC(C)(C)C4)cc1 | -16% | -5% | -18 | · | 3.2µM*
O=C(OCC(=O)N1CCc2ccccc21)c1c2c(nc3ccccc13)CCCC2 | ? | -13% | -7 | ? | 2µM*
CCc1noc(C)c1C(=O)N1CCSC1=Nc1cccc(Cl)c1C | -18% | ? | -82* | -7% | -23%
CC(=O)c1ccc(N2CCN(C(=O)c3cc4c(s3)-c3ccccc3OC4)CC2)cc1 | -8% | ? | 11 | -14% | ·
SMILES | Vaccinia Venus | FMDV inh | HCMV inh | Vaccinia mCherry | HCV inh
Cc1ccc2[nH]c3c(c2c1)CN(C(=O)CC1(c2ccccc2)CC(=O)N(Cc2cccnc2)C1=O)CC3 (stereo unspecified) | -17% | -5% | · | -13% | ·
Cc1ccc(C)c(N2C(=O)N(C)c3ccccc3S2(=O)=O)c1 | 1% | 0% | -11 | -2% | ·
CCOc1ccc(-c2c[n+]3c(n2-c2ccccc2)CCCCC3)cc1 | · | ? | -98* | · | ?
O=C(c1noc2c1CCCC2)N1CCc2c([nH]c3ccccc23)C1c1ccccn1 (stereo unspecified) | -8% | 6% | -62* | -12% | -24%
CC(=O)Nc1cc(C(=O)N2CC3(C)CC2CC(C)(C)C3)cc2ncn(CCc3ccccn3)c12 (stereo unspecified) | -11% | 21% | · | -15% | ·
CCc1cc(=O)oc2c3c(cc(OCC(=O)NCCCC(=O)O)c12)OC(C)(C)CC3 | · | -5% | -7 | · | 11%
COc1ccc(C2CC(=O)N(Cc3ccc(F)cc3)c3ccccc3S2)cc1OC (stereo unspecified) | -17% | 40µM* | 18 | -23% | ·
CC1CCCN(C(=O)N2c3ccccc3Sc3ccccc32)C1 (stereo unspecified) | · | -30% | -68* | · | -19%
COCCCNC(=O)c1ccc(Cn2c(=O)c3cccn3c3cccnc32)cc1 | -19% | 9% | 8 | -27% | ·
CCCN1CNc2c(c(=O)[nH]c(=S)n2CCc2ccc(OC)cc2OC)C1 | -14% | · | · | i | ·
O=C(c1ccco1)N(CCCN1CCOCC1)c1nc(-c2ccc(F)cc2)cs1 | ? | · | 22 | -18% | 11µM*
CC1=NOC(=O)/C1=C\c1ccc(-c2ccccc2Br)o1 | · | 25µM* | -10 | · | -17%
COc1ccc(OC)c(CN2CCCC(c3nc(C)ncc3-c3ccc(F)cc3)C2)c1 (stereo unspecified) | -8% | -27% | · | -11% | ·
Cc1cc([N+](=O)[O-])ccc1NC(=O)CN1C2CCC1CC(NC(=O)NC13CC4CC(CC(C4)C1)C3)C2 (stereo unspecified) | -27% | ? | ? | i | 2.5µM*
C[C@H](NC(=O)N1CCn2c1nc1ccccc12)C(=O)NC1CC1 | · | -12% | 0 | · | 19%
COc1ccc(C(=O)NCC2(N3CCN(C)CC3)CCCCC2)cc1 | -3% | -16% | -8 | 0% | ·
CC(C)c1nn2c(=O)cc(COC(=O)c3ccccc3NC(=O)C3CCCCC3)nc2s1 | -17% | 15% | -5 | i | ·
CCn1c(C)nc2cc(NC(=O)Nc3cccc(C(C)=O)c3)ccc21 | · | 28% | -67* | · | -23%
CN1CCN(c2ccc(Nc3ccnc4cc(Cl)ccc34)cc2)CC1 | ? | -15% | -83* | ? | ?
O=C(Nc1nccs1)c1ccc(S(=O)(=O)NCC2CCCCC2)cc1 | ? | 18% | -83* | ? | ·
CC1(C(=O)O)CCN1C(=O)c1ccccc1F (stereo unspecified) | -8% | 5µM* | -1 | 23% | ·

Assay outcomes: PubChem, National Center for Advancing Translational Sciences (NCATS)
